Shown are actives, neighbours in structure and some others; about 1.4% of the full set was active somewhere.
ALOX12 inh: blocks human arachidonate 12S-lipoxygenase. P18054. purified 12hLO, xylenol orange hydroperoxide absorbance. Potency, µM (series often up to 108 µM), for the others: top-dose activity change, negative = inhibition, actives largely listed as inhibitors. 580,000 compounds, 1.1% hits. AID 1671190; further: potency means the concentration at half of the fitted maximal effect; on the % scale 0 is the no-effect control and ±100 the full control effect
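Purified human 12hLO (150 nM final) in 25 mM Hepes, 0.01% Triton X-100, pH 7.0 was preincubated 15 min at room temperature with compound. Then 40 uM arachidonic acid was added, 30 min. Hydroperoxide was read by Fe-XO absorbance ratio 573/405 nm.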
PTAP TSG101 blk: blocks PTAP/TSG101 interaction to inhibit HIV-1 budding; Q99816; Fluorescence polarization, FITC-PTAP peptide / Tsg101 binding; Potency, µM (doses to about 115 µM), for the others: at the highest dose activity change, negative = inhibition, hits mostly inhibitors; 340,000 tested, under 10 active; active means well fitted inhibition curve with a large enough effect in the main read-out, with a control signal flat, not every such curve was filed as active; inconclusive means small, poorly fitted or top-dose-only effect, or effect the other way, or a change in a side signal; inactive means no such curve, though single readings can be large or run the other way; further: potency means the concentration at half of the fitted maximal effect; % of control where 0% means no effect
Target sequence (Q99816 whole entry, looked up): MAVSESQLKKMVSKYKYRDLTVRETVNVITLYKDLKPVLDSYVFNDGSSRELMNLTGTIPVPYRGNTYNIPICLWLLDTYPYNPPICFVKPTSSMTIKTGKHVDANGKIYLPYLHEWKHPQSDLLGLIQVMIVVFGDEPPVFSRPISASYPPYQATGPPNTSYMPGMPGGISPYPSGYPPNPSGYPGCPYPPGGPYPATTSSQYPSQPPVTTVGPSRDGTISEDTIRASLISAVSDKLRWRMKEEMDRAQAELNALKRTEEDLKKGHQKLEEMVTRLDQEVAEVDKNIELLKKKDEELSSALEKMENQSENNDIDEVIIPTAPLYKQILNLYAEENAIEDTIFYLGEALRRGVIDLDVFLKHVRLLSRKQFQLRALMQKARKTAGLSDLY
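Fluorescence polarization binding of Tsg101 binding domain (10 uM final) to FITC-labeled PTAP peptide (50 nM final) in HEPES pH 7.5 buffer with NaCl, Tween 20, EDTA, TCEP. Compounds added before peptide; binding 20 min at RT.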
Vif-A3G inh: inhibitors of Vif-APOBEC3G interaction; Q9HC16; Potency, µM (series often up to 46.1 µM), inactives show top-dose activity, negative = active, actives largely listed as inhibitors; AID 602310; HeLa A3G-eYFP + Vif (tagged APOBEC3G with the HIV-1 protein that degrades it), YFP fluorescence, overnight; 410,000 compounds, 0.076% hits; further: potency means the concentration at half of the fitted maximal effect; on the % scale 0 is the no-effect control and ±100 the full control effect; nearly all actives have a fitted effect of over 60% in size
Target sequence (Q9HC16 whole entry, looked up): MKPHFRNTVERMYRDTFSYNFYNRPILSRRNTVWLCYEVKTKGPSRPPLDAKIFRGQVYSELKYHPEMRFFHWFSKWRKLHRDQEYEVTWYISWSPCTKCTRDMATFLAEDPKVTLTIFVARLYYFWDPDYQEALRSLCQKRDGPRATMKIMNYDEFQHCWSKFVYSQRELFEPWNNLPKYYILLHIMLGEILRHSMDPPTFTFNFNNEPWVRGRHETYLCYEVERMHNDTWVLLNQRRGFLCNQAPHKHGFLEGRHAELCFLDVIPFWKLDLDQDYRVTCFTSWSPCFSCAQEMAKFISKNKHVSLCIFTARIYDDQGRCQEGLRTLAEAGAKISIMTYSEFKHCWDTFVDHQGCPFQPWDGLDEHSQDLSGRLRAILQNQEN
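HeLa cells stably expressing Vif and C-terminally eYFP-tagged A3G, seeded overnight at 37 deg C, then exposed to compound by pintool overnight at 37 deg C. Rise in yellow fluorescence (Ex 488/Em 500-530, Acumen) marks blocked Vif-driven A3G degradation.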
pAkt inh: blocks phosphorylation of Akt | Neuro2A IGF-stimulated pAkt S473 HTRF, 20 min; hits give low values | activity change, % for hits at 50 µM | 360,000 compounds, 0.32% hits | AID 651550; in the data active means activity change below about -80%; inconclusive means mostly about -51% to -80%; further: on the % scale 0 is the no-effect control and ±100 the full control effect
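Neuro2A cells (4,500/well, DMEM with 0.5% FBS) were treated with compound at a single 50 µM final concentration, stimulated with 6 nM IGF for 20 min at 37 °C, and lysed. Phospho-Akt Ser473 was read by HTRF as 665/615 ratio ×10^4.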
Vif-APOBEC3F blk: inhibitors of Vif-A3F interaction; HeLa A3F-eYFP + Vif (tagged APOBEC3F with the HIV-1 protein that degrades it), YFP fluorescence increase; Potency, µM (highest dose often 46.1 µM), for the others: at the top dose activity, negative = active; 390,000 compounds, 0.2% hits; further: potency means the concentration at half of the fitted maximal effect; % of control where 0% means no effect; nearly all actives have a fitted effect of over 65% in size
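HeLa cells stably expressing A3F-eYFP plus Vif, plated and incubated overnight at 37 deg C, then exposed to compounds overnight at 37 deg C. Blocked degradation read as raised yellow fluorescence (Ex 488/Em 500-530).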
S-ASM inh: blocks human secretory acid sphingomyelinase | placental ASM, HMU-PC fluorogenic substrate, 60 min | Potency, µM (highest dose often 57.5 µM), without a hit: at the highest dose activity change, negative = inhibition, most hits filed as inhibitors | 340,000 compounds, 0.006% hits; further: potency means the concentration at half of the fitted maximal effect
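Fluorescence read-out (Ex 386 nm, Em 447 nm) after stopping the reaction at pH 10. Enzyme: ASM from human placenta; substrate HMU-PC0, 9 uM final; 60 min, 37 °C. Compound preincubation 10 min, ambient temperature.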
An asterisk follows results filed as active; i = inactive; ? = inconclusive; . = no result shown; [ ] = remark or other dose. Unless noted, the call rests on the fitted dose curve; in most records, active means well fitted curve in the direction sought with a large enough effect; inconclusive means small, poorly fitted or top-dose-only effect, or another doubt; inactive means no such curve, though single readings can be large; an effect the other way counts as inactive or inconclusive.

SMILES	ALOX12 inh	PTAP TSG101 blk	Vif-A3G inh	pAkt inh	Vif-APOBEC3F blk	S-ASM inh
CC(=O)NC(C(=O)NCc1ccccc1)C1CCCC1 (stereo not drawn)	-11%	.	.	.	.	.
CCN1CCN(c2nc3ccccc3nc2C(C#N)S(=O)(=O)c2ccc(Cl)cc2)CC1 (stereo not drawn)	45µM*	.	.	.	.	.
O=[N+]([O-])c1cccc(/C=N/Nc2nnc(Cl)c3ccccc23)c1	-6%	.	.	.	.	.
COc1ccc(S(=O)(=O)Nc2cccc(-c3ccc(N4CCCCC4)nn3)c2)c(OC)c1	11µM*	.	.	.	.	.
CCc1nc(NC(CC)CO)c(C#N)c2c1CCCC2 (stereo not drawn)	26%	.	.	.	.	.
CS(=O)(=O)N1N=C(c2cccs2)CC1c1ccccc1O (stereo not drawn)	?	3%	-12%	i	?	4%
CCOC(=O)c1c(CC(C)C)csc1/N=C/C1C(=O)CCCC1=O	0%	-3%	?	i	22µM*	13%
O=C(NC(=S)NCc1ccc2c(c1)OCO2)c1ccccc1	16µM*	-3%	-3%	i	-3%	-9%
CC1CCC(NC(=O)c2cc(C3CC3)nc3ccccc23)CC1 (stereo not drawn)	59%	.	.	.	.	.
O=C(COc1ccc(Br)cc1Br)NC(=S)N1CCCc2ccccc21	.	-2%	0%	-92%*	-13%	10%
Cc1ccc(NC(=O)/C=C/c2ccc([N+](=O)[O-])s2)c(C)c1	-18%	2%	?	i	10µM*	-5%
CC/C(=N\NC(=S)Nc1cc(C)ccc1C)c1ccc(OC(F)F)cc1	32µM*	-6%	4%	i	-2%	-4%
CC(NC(=O)C1CCCCC1)c1cccc(Br)c1 (stereo not drawn)	2%	.	.	.	.	.
COc1ccc(O)c(C(=O)c2cc(SCC(=O)O)c3nc4sc5c(c4c(=O)n3c2)CCCC5)c1	35µM*	-5%	-5%	i	-13%	?
O=C(Nc1ccccc1)Nc1ccc(Cl)nc1Cl	3.2µM*	0%	-1%	i	3%	-2%
Cc1nn(-c2nc(-c3ccco3)cc(C(F)(F)F)n2)c(C)c1Cl	0%	-3%	-3%	-116%*	.	2%
COc1cc(CNC(=O)C23CC4CC(CC(C4)C2)C3)ccc1OC(F)F	-2%	.	.	.	.	.
Cc1oc2c(CN3CCCC3)c(O)ccc2c(=O)c1Oc1ccccc1Br	-7%	-8%	0%	-85%*	-9%	338%
COc1ncccc1CNC(=O)c1ccc2c(c1)CCC(=O)N2	25%	.	.	.	.	.
Cc1ccc(C(=O)/C=C/c2ccc(-c3cccc(Cl)c3Cl)o2)cc1	14µM*	.	.	.	.	.
CCCn1nc(C)cc1CN(C)c1ccc(NC(=O)c2ccccc2C)cc1C(=O)O	10µM*	.	.	.	.	.
CCCc1cc(=O)n(-c2nc3ccccc3s2)[nH]1	24%	4%	0%	i	-12%	4%
Cc1ccc(COc2ccc(C3C(C#N)=C(N)Oc4cc(O)ccc43)cc2)cc1 (stereo not drawn)	-7%	.	.	.	.	.
Cc1cc(C)n2ncc(-c3noc(C(=O)NC[C@@H](C)O)n3)c2n1	-18%	.	.	.	.	.
Cc1ccccc1-c1nc2ccccc2c(=O)n1/N=C/c1ccccc1[N+](=O)[O-]	32µM*	-6%	-3%	i	-8%	-2%
SMILES	ALOX12 inh	PTAP TSG101 blk	Vif-A3G inh	pAkt inh	Vif-APOBEC3F blk	S-ASM inh
CC1(c2ccccc2)N(Cc2ccc(O)cc2)C(=O)OC12CCN(Cc1c[nH]c3ccccc13)CC2 (stereo not drawn)	45µM*	.	.	.	.	.
CC(=NNC(=S)Nc1cccc(Cl)c1)c1ccccn1	?	-2%	-18%	i	-11%	-7%
CC(=O)Nc1ccc(Nc2nc(-c3ccc(NC(C)=O)cc3)cs2)cc1	12%	.	.	.	.	.
Cn1cnc2c1c(=O)n(Cc1ccc(Br)cc1)c(=O)n2C	20%	.	.	.	.	.
CCC(CO)Oc1cc(NC(=O)c2ccccc2F)c2ncn(C(C)C)c2c1 (stereo not drawn)	28µM*	-2%	1%	i	5%	-4%
CSC1=NC(NCCCO)c2c(sc3c2CC(C)(C)OC3)N1 (stereo not drawn)	-4%	0%	-1%	-101%*	-7%	214%
C=CCn1c(C)c(C(C)=O)c(N2CCN(c3ccccc3)CC2)nc1=S	?	1%	-8%	-105%*	.	-2%
Cc1cccc(/C=N/n2c(-c3ccccc3)n[nH]c2=S)c1O	4.5µM*	-1%	1%	i	2%	-5%
CCC(C)NC(=O)C1=Cc2sc3c(c2CS1)CCCC3 (stereo not drawn)	14µM*	.	.	.	.	.
Oc1ccc(Br)cc1/C=N/n1c(-c2ccccc2)n[nH]c1=S	?	-7%	-5%	i	11%	-8%
C/C(=N/NC(=S)NCc1ccccc1)c1ccncc1	-5%	.	.	.	.	.
CCOC(=O)c1ccc(NC(=S)NC(=O)C2CCCC2)cc1	40µM*	1%	1%	i	?	-12%
CN(C)CCN1C(c2ccccc2)=CC(=C(C#N)C#N)C2=C1CCCC2	-18%	.	.	.	.	.
O=C(/C=C/c1ccc(-c2ccccc2Cl)o1)c1ccccc1Br	4.5µM*	.	.	.	.	.
COc1ccc(CNc2ccccc2SC)cc1OC	?	-5%	1%	i	7%	-1%
CCOc1ccc(N(C(=O)C23CC4CC(CC(C4)C2)C3)C2C=CS(=O)(=O)C2)cc1 (stereo not drawn)	-9%	.	.	.	.	.
COCCn1nnnc1C(C(C)C)N(Cc1ccccc1)Cc1cc2cc(OC)ccc2[nH]c1=O (stereo not drawn)	?	-5%	-4%	i	1%	10%
Oc1c(C=Nc2ccccc2)sc2ccccc12	?	?	?	i	-12%	-1%
COCCn1cc(C(=O)NCCc2ccccc2OC)ccc1=O	-43%	.	.	.	.	.
CN1CCN(C(=O)c2cc3sc4ccccc4c3s2)CC1	4%	-1%	0%	i	11%	-6%
Cc1ccc(Cc2c(-c3ccco3)nc3c4ccccc4ccn23)cc1	5µM*	.	-27%	i	.	.
CN(C)CCCn1c(=S)[nH]c2ccccc2c1=O	-20%	-5%	0%	i	4%	1%
O=C(NNC(=S)NC(=O)c1cccc([N+](=O)[O-])c1)c1ccc(O)cc1	8%	0%	4%	i	-5%	-4%
COc1ccc(C2C(C#N)=C(N)Oc3cc4c(cc32)OCO4)cc1 (stereo not drawn)	13µM*	-1%	-12%	i	-7%	59%
CCCOc1ccc(CC(=O)NCc2ccco2)cc1OC	0%	-6%	-2%	i	-1%	-1%
Cn1nc(C2CCN(C(=O)c3ccccc3Cl)CC2)[nH]c1=O	10%[176 µM]	.	.	.	.	.
CSc1nnc(N2C(=O)C(O)=C(C(=O)c3ccco3)C2c2ccccc2F)s1 (stereo not drawn)	?	-9%	-16%	i	-10%	5%
O=C(c1ccc(Cl)cc1)N1CC2(CCN(Cc3ccc(Cl)cc3)C2)Cc2ccccc21 (stereo not drawn)	2µM*	.	.	.	.	.

Bioassay records from PubChem.
